High-throughput results as filed in PubChem BioAssay.
GDH-TPI inh – inhibits GDH-TPI coupling enzymes, artifact for Mtb FBA screen; AID 588335; GDH-TPI coupled enzyme counterscreen, NADH absorbance; inhibition, % at 4.8 µM; 1.2% of 360,000 active; in the data active = inhibition above about 30%;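 also: 0% = DMSO wells and 100% = wells lacking the enzyme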
Bead autofluor – compound fluorescence in toxin protease inhibitor counterscreen; compound autofluorescence counterscreen, microsphere flow cytometry; active compounds read high; fluorescence intensity (test concentration not listed); 3.1% of 360,000 active; in the data active = fluorescence intensity above about 16000; inconclusive = no clear call, values can overlap the other calls
BoNT-F LC inh – BoNT F light chain protease inhibition; 0.22% of 360,000 active; Multiplex microsphere protease cleavage assay, flow cytometry; inhibition, % at 10 µM; in the data active = inhibition above about 35%, passing the limit was not always enough; inconclusive = no clear call, values can overlap the other calls; also: plate controls were buffer without enzyme for full effect and enzyme alone for no effect
BoNT A protease – inhibitors of Botulinum neurotoxin A light chain protease; multiplex microsphere protease substrate cleavage, flow cytometry; 0.17% of 360,000 active; inhibition, % at 10 µM; also: plate controls were buffer without enzyme for full effect and enzyme alone for no effect
Anthrax LF prot – inhibitors of Bacillus anthracis lethal factor protease. P15917. multiplex microsphere protease cleavage assay, LF. inhibition, % at 10 µM. 0.12% of 360,000 active. AID 588501; also: plate controls were buffer without enzyme for full effect and enzyme alone for no effect
FBA Mtb inh – inhibits M. tuberculosis FBA enzyme. P9WQA3. 2.3% of 360,000 active. purified M. tuberculosis FBA, fluorescence read-out. inhibition, % at 1 µM. AID 588726; in the data active = inhibition above about 27%;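 also: 0% = vehicle and 100% = reference inhibitor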
Target sequence (P9WQA3 whole entry, looked up): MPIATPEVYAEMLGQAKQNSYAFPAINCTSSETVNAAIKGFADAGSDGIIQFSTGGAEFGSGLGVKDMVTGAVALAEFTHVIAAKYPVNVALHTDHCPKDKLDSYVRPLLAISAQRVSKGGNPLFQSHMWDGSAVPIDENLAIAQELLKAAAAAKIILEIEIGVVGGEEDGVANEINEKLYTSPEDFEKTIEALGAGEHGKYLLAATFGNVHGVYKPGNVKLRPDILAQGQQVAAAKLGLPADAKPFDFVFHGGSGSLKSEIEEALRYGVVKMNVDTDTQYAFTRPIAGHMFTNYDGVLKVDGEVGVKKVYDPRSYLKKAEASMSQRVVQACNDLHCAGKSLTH
* = called active by the depositor; ? = inconclusive; · = no result given; + = active, no number. Rows were chosen to be rich in hits. Some 6.7% of all compounds tested hit in one or more screens of this group. Rule as the data show it, unless noted: active = inhibition above about 30%; inconclusive = no clear call, values can overlap the other calls; inactive = below that.

SMILES	GDH-TPI inh	Bead autofluor	BoNT-F LC inh	BoNT A protease	Anthrax LF prot	FBA Mtb inh
CCOC(=O)N1CCN(c2cc3[nH]c(=S)[nH]c3cc2F)CC1	13	21312*	8	8	0	6
CCOC(=O)c1ccc(Oc2c(C)oc3c(CN4CCN(C)CC4)c(O)ccc3c2=O)cc1	22	2587	-15	-1	-5	157*
CSc1ccc(/C=N/NC(=O)c2ccccc2Cl)cc1	72*	3187	-7	0	-7	8
COc1ccc(-c2ccc(-c3nnc(-c4cc(OC)ccc4OC)o3)cc2)cc1	17	22687*	0	?	1	1
CCOc1ccc(N2C(=O)CC(/C=C3/N(C)c4ccccc4C3(C)C)C2=O)cc1 (stereo unspecified)	10	2652	-11	3	1	-2
CCOc1ccc(-c2cc(C)[n+](CCc3ccc(OC)c(OC)c3)c(-c3ccc(OCC)cc3)c2)cc1	31*	3009	0	3	-2	-1
CCOC(=O)c1c(-c2ccccc2)csc1NC(=O)c1ccc(S(=O)(=O)N2CC(C)OC(C)C2)cc1 (stereo unspecified)	-1	23061*	-1	2	-1	6
CCc1sc(C(=O)NCc2cc(C)n(C)n2)cc1Br	3	8516	-3	0	-4	5
Cc1cc(/C=N/n2cnnc2)c(C)n1-c1ccc(C(=O)O)cc1	15	23182*	-2	-2	-2	3
O=C(CCn1c(=S)[nH]c2ccccc2c1=O)NCC1CCCO1 (stereo unspecified)	0	21058*	5	5	-1	5
Cc1nn(-c2ccccc2)c(C)c1/C=N/NC(=O)c1cc(-c2ccc(Cl)s2)[nH]n1	27	17595*	-10	-4	-5	-3
CCCn1nnnc1NCc1ccc(N2CCCC2)cc1	-13	17311*	-13	10	-3	-4
O=C(c1nc2ccccc2[nH]1)c1ccccc1[N+](=O)[O-]	8	3683	?	-2	16	-1
Cc1ccccc1NC(=O)CCc1c(C)nn(-c2ccc(N3CCCCC3)nn2)c1C	16	4862	-4	0	0	2
CCc1cc2c(-c3ccccc3)cc(=O)oc2cc1OC(C)C(=O)O (stereo unspecified)	14	3711	16	1	14	4
O=C(CSC1=NNC(c2ccccn2)S1)Nc1ccc(C(F)(F)F)cc1 (stereo unspecified)	32*	·	·	·	·	-2
COc1ccc(F)cc1S(=O)(=O)NCc1ccccc1	7	2087	-4	0	0	2
Cc1cccc(C)c1NC(=O)CNC(=O)CCCN1C(=O)c2cccc3cccc(c23)C1=O	19	2824	0	0	-7	21
COc1cc(/C=N/NC(=O)c2ccc(=O)[nH]n2)ccc1O	27	2416	4	0	0	-4
CCOC(=O)c1sc(NC(=O)CSc2nc(C)cc(-c3ccccc3)n2)c(C#N)c1C	-7	19559*	-1	2	-7	-2
CC(=O)Nc1ccc(/C=C/c2ccc3cccc([N+](=O)[O-])c3n2)cc1	40*	4837	-17	-1	-6	-2
O=C(CCCN1C(=O)C(c2ccccc2)Oc2cccnc21)Nc1cccc(F)c1 (stereo unspecified)	2	5432	-3	-2	-2	-2
COC(=O)c1cccc(COC(=O)CNC(=O)c2ccco2)c1	-4	20436*	0	-3	-1	0
COc1cccc(-c2nnc(SCCC(=O)O)n2C)c1	2	23530*	0	0	2	1
CCCn1c(N)c(N(CCOC)C(=O)c2ccc(C#N)cc2)c(=O)[nH]c1=O	3	3583	-5	0	-8	7
SMILES	GDH-TPI inh	Bead autofluor	BoNT-F LC inh	BoNT A protease	Anthrax LF prot	FBA Mtb inh
Cc1cccc(N=Cc2c(O)n(C)c(=O)n(C)c2=O)c1	36*	3292	-29	-3	0	-2
Cn1cccc1C(=O)OCC(=O)Nc1ccc2c(c1)CCC2	6	4240	-2	0	1	1
CCOc1ccc2nc(SCC(=O)N3c4ccccc4Sc4ccccc43)sc2c1	5	3155	-5	0	-1	1
CCc1cc(C(=O)OC)c(NC(=O)CCC(=O)O)s1	15	21823*	0	1	1	2
O=C1CCCC/C1=C/NCc1ccc(F)cc1	8	2229	3	0	0	-8
CC(NC(=O)/C(C#N)=C/c1ccc([N+](=O)[O-])o1)c1ccccc1 (stereo unspecified)	19	4450	8	1	-1	4
O=C(NCc1cccc(Cl)c1)c1ccncc1	6	4981	-1	4	3	2
COC(=O)c1cc2occc2n1Cc1ccc(Cl)cc1	-1	22264*	-1	1	-6	6
Cc1cc(NS(=O)(=O)c2ccc(NC(=O)c3cnc4sccn4c3=O)cc2)nc(C)n1	20	5931	-9	-1	-6	2
CCOC(=O)c1ccc(-c2ccc(CO)o2)cc1	19	9910	2	0	-11	+
COc1ccc(/C=C(\NC(=O)c2ccccc2)C(=O)N/N=C/c2cccnc2)cc1	39*	5555	-1	0	-4	-2
COCCNC(=O)CSc1nc2ccccc2c(=O)n1-c1cccc(OC)c1	-14	21564*	-6	-4	0	-5
Cc1c(C(=O)N2CCOCC2)oc2c1C(=O)CC(C)(C)C2	5	8234	-5	0	3	3
COc1ccc2[nH]c3c(=O)n(CCCCC(=O)N4CCCC4)c(=S)[nH]c3c2c1	11	23557*	0	0	-1	12
O=C(Nc1ccccc1C(F)(F)F)c1ccc(F)c(S(=O)(=O)N2CCOCC2)c1	11	10885	-17	-1	-1	-1
Cc1ccc(C)c(-n2c(CNC(=O)c3ccco3)nnc2SCC(=O)Nc2nccs2)c1	4	4623	-2	-1	-1	-3
CCn1c(SCC(=O)N2CCCC2)nnc1-c1ccc(S(=O)(=O)N2CCCCCC2)cc1	-2	19519*	2	?	2	-2
COc1ccccc1NC(=O)N1CCN(c2ccc3nnc(-c4ccc(F)cc4)n3n2)CC1	4	4982	-3	0	-4	-1
CCn1cc(/C=N/NC(=O)c2cc3c(ccc4ccccc43)o2)c2ccccc21	23	2943	1	0	-2	14
COC(=O)c1ccc(COC(=O)c2ccccc2OC)cc1	9	2441	-6	0	-1	0
Cc1oc2c(CN3CCCCC3)c(O)ccc2c(=O)c1-c1ccc(Cl)cc1	12	3884	18	-1	-1	113*
O=C(O)CCCCCNC(=O)c1ccc(C(=O)NCCCCCC(=O)O)cc1	13	4778	-1	0	-3	7
O=C1CCCN1CCCN1C(=O)N[C@@H](Cc2ccccc2)C1=O	7	10248	-5	-1	-1	0
Cc1ccc(C(=O)Nc2c3c(nn2C(C)(C)C)CS(=O)(=O)C3)cc1C	-11	20652*	-2	-2	-1	0
Cc1nn(Cc2ccccc2)c(C)c1NC(=O)c1cc(-c2ccc3c(c2)OCO3)on1	8	16514*	-2	?	1	0
